Data as given in the supplement of paper PMC6411743.
± gives the standard deviation of the averaged measurements. About 5,400 targets were measured; listed, in parts, are those with the largest changes and a random draw of the rest.

Compound: Nc1nc2c(ncn2[C@@H]2O[C@H](COP(=O)(O)OP(=O)(O)OP(=O)(O)O)[C@@H](O)[C@H]2O)c(=O)[nH]1 [guanosine triphosphate]
Assay: NP40-soluble protein abundance relative to vehicle (solubility fold change) (ratio); higher = more soluble protein in presence of GTP
Method in brief: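 Crude Jurkat lysate, prepared by Dounce homogenisation, was exposed to eight concentrations from 0.1 to 10 mM for 10 min at room temperature and then 3 min at 37 °C. Solubilisation used 0.8% NP40 with benzonase for 60 min at 4 °C, followed by ultracentrifugation and TMT labelling of the supernatant for LC-MS/MS. After vsn normalisation of intensities, each value is the fold change against the detergent-processed vehicle within each replicate, across three independent experiments.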

Chain of UniProt Q92833 (Q92833 whole entry): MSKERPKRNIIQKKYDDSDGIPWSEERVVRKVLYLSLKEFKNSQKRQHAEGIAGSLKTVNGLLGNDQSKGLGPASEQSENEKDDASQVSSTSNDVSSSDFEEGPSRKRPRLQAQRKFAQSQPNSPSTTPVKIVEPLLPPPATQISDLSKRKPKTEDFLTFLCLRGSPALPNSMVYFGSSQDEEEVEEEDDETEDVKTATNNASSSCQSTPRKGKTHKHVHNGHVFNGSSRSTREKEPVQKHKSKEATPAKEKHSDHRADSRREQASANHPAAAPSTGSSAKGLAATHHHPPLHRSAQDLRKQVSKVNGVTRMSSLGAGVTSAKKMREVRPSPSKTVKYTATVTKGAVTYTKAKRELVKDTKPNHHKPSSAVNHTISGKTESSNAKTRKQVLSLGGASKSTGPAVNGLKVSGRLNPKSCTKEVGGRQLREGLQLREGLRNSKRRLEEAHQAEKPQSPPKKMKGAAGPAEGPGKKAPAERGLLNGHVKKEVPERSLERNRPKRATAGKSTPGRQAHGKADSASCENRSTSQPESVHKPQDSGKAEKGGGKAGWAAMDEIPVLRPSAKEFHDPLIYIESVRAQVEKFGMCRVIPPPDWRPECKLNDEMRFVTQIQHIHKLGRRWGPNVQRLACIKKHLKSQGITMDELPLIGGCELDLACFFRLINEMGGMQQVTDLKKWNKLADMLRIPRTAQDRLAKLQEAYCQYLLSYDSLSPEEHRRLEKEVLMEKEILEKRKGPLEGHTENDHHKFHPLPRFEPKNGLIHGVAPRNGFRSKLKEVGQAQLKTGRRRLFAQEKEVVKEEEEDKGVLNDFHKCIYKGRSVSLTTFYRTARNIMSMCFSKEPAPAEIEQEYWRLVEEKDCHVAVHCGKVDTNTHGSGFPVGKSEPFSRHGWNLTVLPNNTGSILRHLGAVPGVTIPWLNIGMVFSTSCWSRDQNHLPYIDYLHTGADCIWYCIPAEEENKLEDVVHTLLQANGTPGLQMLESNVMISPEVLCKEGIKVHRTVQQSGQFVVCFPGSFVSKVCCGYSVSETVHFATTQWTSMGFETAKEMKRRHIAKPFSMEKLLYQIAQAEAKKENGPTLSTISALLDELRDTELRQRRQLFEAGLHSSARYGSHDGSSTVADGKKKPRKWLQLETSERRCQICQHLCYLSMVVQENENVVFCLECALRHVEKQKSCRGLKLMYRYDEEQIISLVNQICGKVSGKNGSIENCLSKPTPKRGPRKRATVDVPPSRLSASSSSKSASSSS
Chain of UniProt Q9NYL9 (Q9NYL9 whole entry): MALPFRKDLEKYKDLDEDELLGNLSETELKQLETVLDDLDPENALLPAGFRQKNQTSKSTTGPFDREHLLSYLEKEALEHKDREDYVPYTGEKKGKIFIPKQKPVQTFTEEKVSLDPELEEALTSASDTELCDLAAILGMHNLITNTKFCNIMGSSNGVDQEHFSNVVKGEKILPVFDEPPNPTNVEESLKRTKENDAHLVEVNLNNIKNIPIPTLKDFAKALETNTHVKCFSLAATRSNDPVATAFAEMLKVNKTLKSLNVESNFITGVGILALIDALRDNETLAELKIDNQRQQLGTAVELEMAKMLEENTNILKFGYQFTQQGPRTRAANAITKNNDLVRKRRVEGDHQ
Chain of UniProt Q9NR28 (Q9NR28 whole entry): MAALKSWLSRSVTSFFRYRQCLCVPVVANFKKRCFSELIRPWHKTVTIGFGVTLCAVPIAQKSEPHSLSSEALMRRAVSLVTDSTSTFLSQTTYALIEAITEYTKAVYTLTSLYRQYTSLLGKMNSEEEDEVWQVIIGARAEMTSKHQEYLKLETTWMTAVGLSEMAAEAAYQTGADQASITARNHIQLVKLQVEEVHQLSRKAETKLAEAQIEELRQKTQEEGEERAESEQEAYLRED
Chain of UniProt Q9UG63 (Q9UG63 whole entry): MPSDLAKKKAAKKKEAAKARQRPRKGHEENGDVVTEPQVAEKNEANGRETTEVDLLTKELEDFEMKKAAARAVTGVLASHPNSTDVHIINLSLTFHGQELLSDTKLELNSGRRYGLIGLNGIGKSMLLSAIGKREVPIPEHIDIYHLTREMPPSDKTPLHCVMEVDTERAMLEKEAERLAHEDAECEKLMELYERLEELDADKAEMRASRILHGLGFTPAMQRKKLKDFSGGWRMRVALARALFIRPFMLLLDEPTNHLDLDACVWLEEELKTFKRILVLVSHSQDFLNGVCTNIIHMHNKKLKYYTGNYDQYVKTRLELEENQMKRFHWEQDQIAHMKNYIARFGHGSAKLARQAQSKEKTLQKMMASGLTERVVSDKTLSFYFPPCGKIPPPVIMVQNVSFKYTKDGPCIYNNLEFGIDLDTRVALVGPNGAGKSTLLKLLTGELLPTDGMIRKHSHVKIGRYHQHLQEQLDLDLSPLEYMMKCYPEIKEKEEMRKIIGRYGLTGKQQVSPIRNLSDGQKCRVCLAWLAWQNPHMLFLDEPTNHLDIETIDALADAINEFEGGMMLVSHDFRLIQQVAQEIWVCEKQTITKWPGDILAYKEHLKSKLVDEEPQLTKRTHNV
Chain of UniProt Q9BZM5 (Q9BZM5 whole entry): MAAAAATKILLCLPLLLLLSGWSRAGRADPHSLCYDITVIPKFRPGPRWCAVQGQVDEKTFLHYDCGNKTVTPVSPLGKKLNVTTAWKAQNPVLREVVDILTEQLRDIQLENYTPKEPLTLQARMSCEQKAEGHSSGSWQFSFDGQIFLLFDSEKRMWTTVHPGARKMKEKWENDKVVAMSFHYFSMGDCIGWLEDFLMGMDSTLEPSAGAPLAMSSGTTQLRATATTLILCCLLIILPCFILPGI
Chain of UniProt Q96JM7 (Q96JM7 whole entry): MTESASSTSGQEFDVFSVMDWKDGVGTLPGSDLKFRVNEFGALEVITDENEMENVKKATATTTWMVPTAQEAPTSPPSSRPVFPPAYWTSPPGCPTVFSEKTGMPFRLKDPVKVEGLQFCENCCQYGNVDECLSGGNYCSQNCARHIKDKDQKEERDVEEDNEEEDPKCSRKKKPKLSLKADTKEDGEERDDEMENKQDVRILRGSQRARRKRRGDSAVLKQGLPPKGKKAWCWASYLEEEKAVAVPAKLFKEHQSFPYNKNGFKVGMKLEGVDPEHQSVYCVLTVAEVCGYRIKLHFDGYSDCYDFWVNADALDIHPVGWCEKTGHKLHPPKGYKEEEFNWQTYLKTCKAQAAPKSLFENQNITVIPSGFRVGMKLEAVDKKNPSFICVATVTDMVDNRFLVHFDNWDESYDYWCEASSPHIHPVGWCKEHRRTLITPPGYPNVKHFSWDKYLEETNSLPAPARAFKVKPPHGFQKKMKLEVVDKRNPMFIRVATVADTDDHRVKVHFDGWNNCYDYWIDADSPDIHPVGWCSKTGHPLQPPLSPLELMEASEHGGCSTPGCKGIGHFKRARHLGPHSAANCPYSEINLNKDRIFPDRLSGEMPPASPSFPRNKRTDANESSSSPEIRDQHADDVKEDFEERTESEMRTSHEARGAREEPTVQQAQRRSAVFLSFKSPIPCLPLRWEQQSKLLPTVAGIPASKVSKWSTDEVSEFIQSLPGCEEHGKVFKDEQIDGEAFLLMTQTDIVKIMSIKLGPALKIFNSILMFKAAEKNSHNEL
Chain of UniProt Q9H0C8 (Q9H0C8 whole entry): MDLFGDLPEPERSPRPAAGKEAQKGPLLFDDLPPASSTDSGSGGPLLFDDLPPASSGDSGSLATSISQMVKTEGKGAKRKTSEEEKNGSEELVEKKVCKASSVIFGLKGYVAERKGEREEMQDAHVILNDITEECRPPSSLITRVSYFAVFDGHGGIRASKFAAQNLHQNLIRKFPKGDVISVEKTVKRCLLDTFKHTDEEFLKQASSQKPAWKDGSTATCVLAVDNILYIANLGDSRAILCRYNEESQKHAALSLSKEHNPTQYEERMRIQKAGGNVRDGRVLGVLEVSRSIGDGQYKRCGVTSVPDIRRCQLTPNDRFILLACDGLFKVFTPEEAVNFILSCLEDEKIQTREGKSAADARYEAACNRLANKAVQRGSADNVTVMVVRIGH
Chain of UniProt Q9H3N1 (Q9H3N1 whole entry): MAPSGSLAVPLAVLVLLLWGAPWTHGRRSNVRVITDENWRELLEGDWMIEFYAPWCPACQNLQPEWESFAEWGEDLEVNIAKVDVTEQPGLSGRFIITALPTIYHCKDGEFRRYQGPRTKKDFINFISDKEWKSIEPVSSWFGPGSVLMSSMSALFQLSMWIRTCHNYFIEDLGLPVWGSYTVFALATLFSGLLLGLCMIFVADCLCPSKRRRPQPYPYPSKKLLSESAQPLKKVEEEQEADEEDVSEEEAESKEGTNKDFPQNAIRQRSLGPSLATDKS
Chain of UniProt Q9NVG8 (Q9NVG8 whole entry): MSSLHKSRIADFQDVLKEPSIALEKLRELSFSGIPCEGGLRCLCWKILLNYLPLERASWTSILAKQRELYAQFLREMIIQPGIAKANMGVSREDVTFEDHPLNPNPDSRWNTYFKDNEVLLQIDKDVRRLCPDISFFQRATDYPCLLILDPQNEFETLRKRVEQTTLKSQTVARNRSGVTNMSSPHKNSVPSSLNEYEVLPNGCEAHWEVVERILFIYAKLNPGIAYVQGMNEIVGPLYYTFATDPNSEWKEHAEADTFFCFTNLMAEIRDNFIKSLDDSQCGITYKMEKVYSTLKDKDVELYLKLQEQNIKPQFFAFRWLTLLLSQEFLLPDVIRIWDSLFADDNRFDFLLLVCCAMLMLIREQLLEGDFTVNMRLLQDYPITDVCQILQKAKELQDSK
Chain of UniProt Q9Y2S2 (Q9Y2S2 whole entry): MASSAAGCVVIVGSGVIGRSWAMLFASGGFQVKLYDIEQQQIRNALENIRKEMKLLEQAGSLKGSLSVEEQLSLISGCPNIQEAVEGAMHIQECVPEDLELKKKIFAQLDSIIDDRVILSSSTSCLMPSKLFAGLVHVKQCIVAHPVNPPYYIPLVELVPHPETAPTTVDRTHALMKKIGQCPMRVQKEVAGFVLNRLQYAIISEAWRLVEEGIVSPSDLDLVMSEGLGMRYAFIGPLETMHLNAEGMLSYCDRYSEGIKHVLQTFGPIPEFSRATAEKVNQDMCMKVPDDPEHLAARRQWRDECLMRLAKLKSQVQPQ

Target	NP40-soluble protein abundance (concentration: 0.1mM)	NP40-soluble protein abundance (concentration: 0.5mM)	NP40-soluble protein abundance (concentration: 1mM)	NP40-soluble protein abundance (concentration: 2mM)	NP40-soluble protein abundance (concentration: 4mM)	NP40-soluble protein abundance (concentration: 6mM)	NP40-soluble protein abundance (concentration: 8mM)	NP40-soluble protein abundance (concentration: 10mM)
FAM117A (UniProt Q9C073)	1.31 ± 0.14	0.983 ± 0.018	1.28 ± 0.084	1.03 ± 0.024	1.1204 ± 7.8e-05	1.02 ± 0.037	1.1 ± 0.056	1.12 ± 0.086
FN3KRP (UniProt Q9HA64)	0.9717 ± 0.0097	0.991 ± 0.014	0.927 ± 0.032	0.913 ± 0.061	0.905 ± 0.042	0.884 ± 0.031	0.89 ± 0.047	0.868 ± 0.051
PEF1 (UniProt Q9UBV8)	0.946 ± 0.077	0.888 ± 0.036	0.995 ± 0.1	0.994 ± 0.043	1.03 ± 0.076	0.993 ± 0.063	0.891 ± 0.084	1.02 ± 0.14
UniProt Q9UII2	0.946 ± 0.08	0.972 ± 0.11	1.01 ± 0.078	0.936 ± 0.1	0.875 ± 0.1	0.908 ± 0.14	0.93 ± 0.07	0.963 ± 0.07
UniProt Q96JM7|Q96JM7-2	1.13 ± 0.15	1.14 ± 0.016	1.08 ± 0.16	1.13 ± 0.078	1.1 ± 0.2	1.23 ± 0.031	1.11 ± 0.056	1.15 ± 0.073
UniProt Q9Y2S2|Q9Y2S2-2	1.09 ± 0.12	0.991 ± 0.11	0.974 ± 0.12	0.971 ± 0.11	0.948 ± 0.12	0.922 ± 0.13	0.946 ± 0.15	0.912 ± 0.18
UniProt Q9BX67	1.04 ± 0.013	0.954 ± 0.065	0.965 ± 0.026	0.913 ± 0.066	0.905 ± 0.046	0.88 ± 0.086	0.953 ± 0.035	0.897 ± 0.06
RNF181 (UniProt Q9P0P0)	0.961 ± 0.027	0.925 ± 0.028	1.05 ± 0.077	1.03 ± 0.045	1.01 ± 0.013	1.02 ± 0.05	1.04 ± 0.1	1.09 ± 0.075
UniProt Q9NR28|Q9NR28-2	0.964 ± 0.011	0.957 ± 0.055	0.972 ± 0.041	0.963 ± 0.075	0.976 ± 0.059	0.96 ± 0.068	0.94 ± 0.033	1.01 ± 0.035
UniProt Q9Y3D0	0.836 ± 0.067	0.869 ± 0.033	1.02 ± 0.042	1.04 ± 0.049	0.987 ± 0.043	1.04 ± 0.013	1.04 ± 0.089	1.09 ± 0.17
JARID2 (UniProt Q92833)	0.971 ± 0.078	1.07 ± 0.11	1.09 ± 0.088	1.08 ± 0.087	1.05 ± 0.04	1.05 ± 0.088	1.18 ± 0.04	1.15 ± 0.026
NOP58 (UniProt Q9Y2X3)	1.01 ± 0.049	1.02 ± 0.019	1.07 ± 0.075	1.19 ± 0.044	1.4 ± 0.066	1.58 ± 0.13	1.77 ± 0.11	2.07 ± 0.16
ULBP2 (UniProt Q9BZM5)	0.893 ± 0.085	0.86 ± 0.1	0.918 ± 0.073	0.884 ± 0.1	0.907 ± 0.098	0.89 ± 0.043	0.916 ± 0.1	0.925 ± 0.088
UniProt Q96RW7|Q96RW7-2	1.17 ± 0.29	1.11 ± 0.23	0.938 ± 0.16	1.06 ± 0.37	0.985 ± 0.2	0.889 ± 0.19	0.892 ± 0.13	0.924 ± 0.16
UniProt Q9BSF4	1.16 ± 0.16	1.09 ± 0.11	1.12 ± 0.085	1.11 ± 0.027	1.18 ± 0.091	1.17 ± 0.037	0.972 ± 0.071	0.97875 ± 0.0002
ILKAP (UniProt Q9H0C8)	0.959 ± 0.034	0.95 ± 0.023	0.905 ± 0.049	0.904 ± 0.058	0.88 ± 0.058	0.897 ± 0.048	0.87 ± 0.049	0.869 ± 0.065
CCDC134 (UniProt Q9H6E4)	0.934 ± 0.071	0.893 ± 0.1	0.944 ± 0.089	0.911 ± 0.087	0.905 ± 0.077	0.881 ± 0.084	0.869 ± 0.1	0.86 ± 0.091
UniProt Q9Y3D9|J3QLR8	1.01 ± 0.17	1.01 ± 0.19	1.61 ± 0.35	1.69 ± 0.093	1.771 ± 0.00083	1.61 ± 0.061	1.49 ± 0.28	1.73 ± 0.19
UniProt Q9H3N1	0.957 ± 0.055	0.947 ± 0.043	0.935 ± 0.04	0.871 ± 0.062	0.858 ± 0.071	0.878 ± 0.091	0.885 ± 0.053	0.859 ± 0.065
UniProt Q9UG63|Q9UG63-2	1.1 ± 0.076	1.11 ± 0.014	1.07 ± 0.072	1.35 ± 0.072	1.83 ± 0.061	2.15 ± 0.12	2.39 ± 0.11	2.744 ± 0.018
TMOD3 (UniProt Q9NYL9)	0.878 ± 0.033	0.855 ± 0.044	1.03 ± 0.039	1.01 ± 0.029	1.02 ± 0.019	1.02 ± 0.026	1 ± 0.048	1.08 ± 0.04
UniProt Q9H330|Q9H330-2	0.908 ± 0.04	0.876 ± 0.06	0.796 ± 0.083	0.809 ± 0.017	0.799 ± 0.035	0.834 ± 0.028	0.81 ± 0.074	0.833 ± 0.037
NCAPG (UniProt Q9BPX3)	0.992 ± 0.015	1.06 ± 0.016	0.986 ± 0.03	1.03 ± 0.044	0.978 ± 0.042	1.01 ± 0.047	0.987 ± 0.056	1.01 ± 0.031
STUB1 (UniProt Q9UNE7)	0.948 ± 0.056	0.8985 ± 0.0031	1.02 ± 0.1	1.03 ± 0.027	1.01 ± 0.078	1.01 ± 0.012	1.01 ± 0.049	1.03 ± 0.081
TBC1D13 (UniProt Q9NVG8)	0.962 ± 0.036	0.985 ± 0.048	0.927 ± 0.046	0.896 ± 0.047	0.857 ± 0.071	0.866 ± 0.066	0.847 ± 0.1	0.822 ± 0.089
UniProt Q9C0B5|Q9C0B5-2	1.02 ± 0.049	0.949 ± 0.024	0.96 ± 0.018	0.938 ± 0.012	0.903 ± 0.018	0.909 ± 0.019	1.02 ± 0.03	0.997 ± 0.029
UniProt Q96T23|Q96T23-2	1.02 ± 0.028	1.09 ± 0.081	1.25 ± 0.014	1.45 ± 0.1	1.72 ± 0.22	2.07 ± 0.29	2.49 ± 0.49	2.71 ± 0.62
UniProt Q9Y3U8|J3QSB5	0.976 ± 0.084	0.987 ± 0.01	1.04 ± 0.075	0.994 ± 0.14	0.921 ± 0.12	0.855 ± 0.09	0.514 ± 0.13	0.919 ± 0.16
UniProt Q9NVR5	0.928 ± 0.076	0.944 ± 0.078	0.923 ± 0.048	0.885 ± 0.16	0.866 ± 0.12	0.931 ± 0.13	0.869 ± 0.086	0.906 ± 0.082
